Assay [1] concerns the target T1, Aspartate--tRNA(Asp/Asn) ligase (Mycobacterium tuberculosis (strain ATCC 25618 / H37Rv)) (UniProt P9WFW3). Also: in the data most compounds retested in dose-response had high values.
T1 sequence (whole entry): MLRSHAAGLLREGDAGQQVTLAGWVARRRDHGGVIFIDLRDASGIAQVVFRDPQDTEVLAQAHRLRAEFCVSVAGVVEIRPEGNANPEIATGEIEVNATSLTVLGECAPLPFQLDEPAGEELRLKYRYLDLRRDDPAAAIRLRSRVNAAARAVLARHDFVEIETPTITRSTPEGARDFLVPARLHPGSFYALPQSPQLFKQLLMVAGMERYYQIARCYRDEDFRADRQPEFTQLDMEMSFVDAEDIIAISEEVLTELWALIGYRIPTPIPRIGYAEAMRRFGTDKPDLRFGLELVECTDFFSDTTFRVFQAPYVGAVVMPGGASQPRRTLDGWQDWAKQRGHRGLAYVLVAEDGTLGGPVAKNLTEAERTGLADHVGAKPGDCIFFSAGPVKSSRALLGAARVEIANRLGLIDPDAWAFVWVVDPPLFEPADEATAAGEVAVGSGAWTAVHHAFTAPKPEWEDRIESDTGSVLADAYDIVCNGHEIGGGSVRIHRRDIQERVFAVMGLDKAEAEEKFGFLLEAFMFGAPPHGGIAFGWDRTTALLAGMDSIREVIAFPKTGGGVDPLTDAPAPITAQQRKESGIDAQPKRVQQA
The experiment in a line: Assay for Asp RNA synthetase-1 from Mycobacterium tuberculosis. Details: scale not given: direction of the effect not stated beside the values. In kind it is functional. The conditions noted are these: 30 µM.

Assay [2] concerns the target Shiga toxin 2 (Escherichia coli O157:H7) (UniProt P09385+P09386). The experiment in a line: E. coli 0.157:H7 Shiga Toxin SOP - stx2 screening assay. The conditions noted are these: 30 µM. Details: scale not given: direction of the effect not stated beside the values. In kind it is functional.

As for `Cc1ccc(CN2CCCn3c(nc(CN4CCCC4)cc3=O)C2)s1`, the figures for the Percent Effect in assay [1] and in assay [2] were 4.32% and 7.63%, respectively.
For `CCn1nc2c(cc1=O)CN(Cc1nc(-c3ccccn3)no1)CC2`, the results for the Percent Effect in assay [1] and in assay [2] were 29% and -43.5%, respectively.
In the case of `Cc1nn(C)c(N(C)C)c1CNCCNS(C)(=O)=O`, the Percent Effect in assay [1] was -4.66%; in assay [2] it was 17.7%.
Regarding `CC(C(=O)NCCOc1cccc(Cl)c1)n1cncn1` (stereo unspecified), the Percent Effect in assay [1] is 4.65%; in assay [2], -10.9%.
Turning to `Cc1ccc(N2CCCC3(COCCN(c4nccs4)C3)C2)nn1` (stereo unspecified), the figures for the Percent Effect in assay [1] and in assay [2] were -0.638% and -17.6%, respectively.
Consider `COc1ccccc1CN1CCC2(CC1)CC(Oc1ccccn1)CO2` (stereo unspecified), for which the Percent Effect in assay [1] is 1.6%; in assay [2], -0.702%.
Turning to `O=C(NCCn1ccnc1)c1cccc(F)c1`, the Percent Effect amounted to 3.65% in assay [1] and 24.2% in assay [2].
In the same order, the values of `Cc1cnn(CC2CCCCN2CC(=O)NCc2ccccn2)c1` (stereo unspecified) are -0.659% and 0.25%.
Regarding `Cc1nc(COc2cccc(C#N)c2)no1`, the figures for the Percent Effect in assay [1] and in assay [2] were -0.618% and 0.222%, respectively.
Consider `CCc1noc(C2CCCCN2C(=O)c2ccn(C3CCCC3)n2)n1` (stereo unspecified), for which the figures for the Percent Effect in assay [1] and in assay [2] were -5.11% and -5.88%, respectively.
In the case of `CC(C)c1nc2n(n1)CC(NCc1nc(-c3cccnc3)no1)CC2` (stereo unspecified), the Percent Effect was -2.88% in assay [1] and -31.5% in assay [2].
Turning to `Cc1nc(CN(C)C2CCN(Cc3ccc4ccccc4n3)C2)no1` (stereo unspecified), the figures for the Percent Effect in assay [1] and in assay [2] were 3.73% and -68.9%, respectively.
With `O=C(NCCN1CCOCC1)NCC(O)c1cccc(F)c1` (stereo unspecified), the figures for the Percent Effect in assay [1] and in assay [2] were 2.52% and 4.91%, respectively.
`O=C(CCc1cc2n(n1)CCCN(C(=O)c1ccccn1)C2)NC1CC1`: the Percent Effect was -1.14% in assay [1] and 9.76% in assay [2].
In the same order, the values of `COCCN1CCCC(c2nc3c([nH]2)CC(C)(C)CNC3=O)C1` (stereo unspecified) are 2.91% and 0.913%.
The corresponding values for `O=C(CCN1CCCN(c2nccs2)CC1)Nc1ccccc1` are -1.81% and -52.2%.
Take `CCn1ccnc1CN1CCCN(C(=O)c2cccn2C)CC1`: the Percent Effect in assay [1] is -3.17%; in assay [2], 5.64%.
For `Cn1nc(CNC(=O)NCc2ccc(Cl)cc2)c2c1CCOC2`, the Percent Effect in assay [1] is 1.91%; in assay [2], -9.65%.

The values are drawn from ChEMBL document CHEMBL3988442, “University of Dundee, Small-Polar-MMV Screening Library” (2021).
